The source of these data is the supplement of paper PMC12067093, “Discovery and optimisation of a covalent ligand for TRIM25 and its application to targeted protein ubiquitination” (Chemical Science, 2025).

The full data set covers some 21,000 targets. This sample favours those with the largest changes.
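Further: competitive profiling in live THP-1 cells: cysteine peptides tagged with an iodoacetamide desthiobiotin (IA-DTB) probe, intensity after compound treatment relative to DMSO-treated cells.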

Sequence of UniProt Q9H267 (Q9H267 whole entry, looked up): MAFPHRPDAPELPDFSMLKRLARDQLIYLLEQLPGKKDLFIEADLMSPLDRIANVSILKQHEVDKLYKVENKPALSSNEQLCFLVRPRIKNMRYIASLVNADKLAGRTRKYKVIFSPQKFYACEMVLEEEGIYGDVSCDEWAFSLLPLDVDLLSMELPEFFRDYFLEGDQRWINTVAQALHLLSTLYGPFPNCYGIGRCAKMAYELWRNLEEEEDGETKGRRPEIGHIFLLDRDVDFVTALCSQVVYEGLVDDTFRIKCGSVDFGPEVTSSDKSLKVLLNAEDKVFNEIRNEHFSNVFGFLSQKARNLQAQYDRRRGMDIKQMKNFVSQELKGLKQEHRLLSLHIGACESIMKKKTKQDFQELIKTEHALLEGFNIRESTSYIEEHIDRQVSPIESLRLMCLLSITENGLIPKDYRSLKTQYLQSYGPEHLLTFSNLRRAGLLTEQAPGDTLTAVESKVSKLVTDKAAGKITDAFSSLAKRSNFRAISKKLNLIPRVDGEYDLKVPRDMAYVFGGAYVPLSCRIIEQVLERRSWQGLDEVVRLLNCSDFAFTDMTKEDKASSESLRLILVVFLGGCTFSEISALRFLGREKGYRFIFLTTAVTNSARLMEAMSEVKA
Sequence of UniProt Q13263 (Q13263 whole entry, looked up): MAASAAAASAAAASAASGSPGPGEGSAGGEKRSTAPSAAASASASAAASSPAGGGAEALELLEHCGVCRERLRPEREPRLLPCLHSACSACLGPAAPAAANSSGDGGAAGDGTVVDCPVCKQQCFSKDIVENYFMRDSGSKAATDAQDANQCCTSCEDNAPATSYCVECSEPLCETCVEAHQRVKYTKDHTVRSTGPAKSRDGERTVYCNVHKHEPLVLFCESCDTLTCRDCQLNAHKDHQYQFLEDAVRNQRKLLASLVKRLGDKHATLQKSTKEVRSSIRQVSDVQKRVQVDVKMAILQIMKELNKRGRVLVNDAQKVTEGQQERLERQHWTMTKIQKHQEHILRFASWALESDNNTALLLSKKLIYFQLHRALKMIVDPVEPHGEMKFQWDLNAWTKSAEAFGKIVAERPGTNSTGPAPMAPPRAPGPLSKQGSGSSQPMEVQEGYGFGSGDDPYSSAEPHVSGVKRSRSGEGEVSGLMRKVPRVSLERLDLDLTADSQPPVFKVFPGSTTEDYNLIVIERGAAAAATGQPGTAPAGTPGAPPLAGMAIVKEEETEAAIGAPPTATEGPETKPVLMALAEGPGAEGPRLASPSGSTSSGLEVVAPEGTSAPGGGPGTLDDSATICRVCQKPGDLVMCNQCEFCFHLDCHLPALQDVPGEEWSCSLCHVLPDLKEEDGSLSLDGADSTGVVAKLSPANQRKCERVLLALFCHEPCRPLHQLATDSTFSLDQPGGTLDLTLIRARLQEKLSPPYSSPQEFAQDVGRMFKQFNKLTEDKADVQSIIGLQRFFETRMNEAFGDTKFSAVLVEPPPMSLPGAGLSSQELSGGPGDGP
Sequence of UniProt O94759 (O94759 whole entry, looked up): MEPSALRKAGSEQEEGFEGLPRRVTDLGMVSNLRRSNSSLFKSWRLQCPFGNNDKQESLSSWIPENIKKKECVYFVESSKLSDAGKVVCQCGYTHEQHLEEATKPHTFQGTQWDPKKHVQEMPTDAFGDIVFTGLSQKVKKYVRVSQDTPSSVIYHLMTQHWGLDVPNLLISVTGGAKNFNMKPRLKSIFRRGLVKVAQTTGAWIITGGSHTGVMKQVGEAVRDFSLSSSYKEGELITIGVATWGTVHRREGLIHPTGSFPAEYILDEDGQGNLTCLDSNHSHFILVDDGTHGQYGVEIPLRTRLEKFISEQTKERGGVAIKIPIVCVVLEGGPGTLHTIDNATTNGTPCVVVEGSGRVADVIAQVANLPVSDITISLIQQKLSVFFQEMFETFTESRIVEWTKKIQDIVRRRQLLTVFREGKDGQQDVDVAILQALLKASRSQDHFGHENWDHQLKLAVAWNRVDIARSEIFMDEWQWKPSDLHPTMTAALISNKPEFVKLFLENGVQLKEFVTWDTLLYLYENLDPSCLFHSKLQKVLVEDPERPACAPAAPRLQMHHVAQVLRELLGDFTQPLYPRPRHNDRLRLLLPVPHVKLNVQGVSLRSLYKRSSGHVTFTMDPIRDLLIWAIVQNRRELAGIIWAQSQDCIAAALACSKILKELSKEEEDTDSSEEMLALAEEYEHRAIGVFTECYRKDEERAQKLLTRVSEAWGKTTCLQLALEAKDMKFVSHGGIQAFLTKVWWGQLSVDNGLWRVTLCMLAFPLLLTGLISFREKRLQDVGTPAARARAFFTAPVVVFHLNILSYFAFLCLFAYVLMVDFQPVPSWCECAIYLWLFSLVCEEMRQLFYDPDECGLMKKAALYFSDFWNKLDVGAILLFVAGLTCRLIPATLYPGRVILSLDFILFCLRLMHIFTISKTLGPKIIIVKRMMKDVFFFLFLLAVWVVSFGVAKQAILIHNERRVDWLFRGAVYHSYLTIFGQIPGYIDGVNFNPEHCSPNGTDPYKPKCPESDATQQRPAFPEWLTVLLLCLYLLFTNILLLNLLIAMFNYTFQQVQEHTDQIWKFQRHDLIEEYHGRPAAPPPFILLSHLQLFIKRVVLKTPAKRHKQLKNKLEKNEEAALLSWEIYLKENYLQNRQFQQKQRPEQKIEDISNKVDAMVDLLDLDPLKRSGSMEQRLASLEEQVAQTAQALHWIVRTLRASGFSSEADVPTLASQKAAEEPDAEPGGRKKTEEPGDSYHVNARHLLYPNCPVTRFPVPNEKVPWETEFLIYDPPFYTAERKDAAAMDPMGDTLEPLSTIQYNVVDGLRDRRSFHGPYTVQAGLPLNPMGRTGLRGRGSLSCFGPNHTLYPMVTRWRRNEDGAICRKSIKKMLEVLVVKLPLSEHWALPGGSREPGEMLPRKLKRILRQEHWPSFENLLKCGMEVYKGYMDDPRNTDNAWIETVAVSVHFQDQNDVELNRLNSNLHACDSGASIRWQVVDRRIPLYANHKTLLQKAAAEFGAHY
Sequence of UniProt P22314 (P22314 whole entry, looked up): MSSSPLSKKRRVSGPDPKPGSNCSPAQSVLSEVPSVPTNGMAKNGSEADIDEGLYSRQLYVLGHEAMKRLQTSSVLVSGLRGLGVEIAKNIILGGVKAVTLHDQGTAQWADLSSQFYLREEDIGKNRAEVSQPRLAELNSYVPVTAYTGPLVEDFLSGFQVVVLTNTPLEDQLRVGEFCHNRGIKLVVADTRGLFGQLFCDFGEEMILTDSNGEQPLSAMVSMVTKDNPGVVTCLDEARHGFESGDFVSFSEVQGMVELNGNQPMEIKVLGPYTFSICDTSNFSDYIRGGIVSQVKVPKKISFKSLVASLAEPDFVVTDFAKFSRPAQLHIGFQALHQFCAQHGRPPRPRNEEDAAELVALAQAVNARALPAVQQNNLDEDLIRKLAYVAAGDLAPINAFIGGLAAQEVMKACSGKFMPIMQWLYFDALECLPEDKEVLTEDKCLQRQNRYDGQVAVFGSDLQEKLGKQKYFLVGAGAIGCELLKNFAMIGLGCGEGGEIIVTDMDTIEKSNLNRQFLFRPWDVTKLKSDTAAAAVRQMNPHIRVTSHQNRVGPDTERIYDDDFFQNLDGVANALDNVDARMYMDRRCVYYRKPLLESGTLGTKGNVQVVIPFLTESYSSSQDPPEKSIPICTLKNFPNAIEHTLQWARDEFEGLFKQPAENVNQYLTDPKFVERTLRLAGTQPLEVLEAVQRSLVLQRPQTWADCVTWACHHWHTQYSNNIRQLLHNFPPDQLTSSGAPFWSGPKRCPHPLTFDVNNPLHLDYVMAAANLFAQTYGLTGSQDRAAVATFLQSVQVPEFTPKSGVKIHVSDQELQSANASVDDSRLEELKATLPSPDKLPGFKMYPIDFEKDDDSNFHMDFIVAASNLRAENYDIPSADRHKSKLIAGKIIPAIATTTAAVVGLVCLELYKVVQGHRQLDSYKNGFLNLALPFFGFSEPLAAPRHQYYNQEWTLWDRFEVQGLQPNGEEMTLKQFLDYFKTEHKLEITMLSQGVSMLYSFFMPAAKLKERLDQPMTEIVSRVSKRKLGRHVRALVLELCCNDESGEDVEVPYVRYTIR
Sequence of UniProt Q86UV5 (Q86UV5 whole entry, looked up): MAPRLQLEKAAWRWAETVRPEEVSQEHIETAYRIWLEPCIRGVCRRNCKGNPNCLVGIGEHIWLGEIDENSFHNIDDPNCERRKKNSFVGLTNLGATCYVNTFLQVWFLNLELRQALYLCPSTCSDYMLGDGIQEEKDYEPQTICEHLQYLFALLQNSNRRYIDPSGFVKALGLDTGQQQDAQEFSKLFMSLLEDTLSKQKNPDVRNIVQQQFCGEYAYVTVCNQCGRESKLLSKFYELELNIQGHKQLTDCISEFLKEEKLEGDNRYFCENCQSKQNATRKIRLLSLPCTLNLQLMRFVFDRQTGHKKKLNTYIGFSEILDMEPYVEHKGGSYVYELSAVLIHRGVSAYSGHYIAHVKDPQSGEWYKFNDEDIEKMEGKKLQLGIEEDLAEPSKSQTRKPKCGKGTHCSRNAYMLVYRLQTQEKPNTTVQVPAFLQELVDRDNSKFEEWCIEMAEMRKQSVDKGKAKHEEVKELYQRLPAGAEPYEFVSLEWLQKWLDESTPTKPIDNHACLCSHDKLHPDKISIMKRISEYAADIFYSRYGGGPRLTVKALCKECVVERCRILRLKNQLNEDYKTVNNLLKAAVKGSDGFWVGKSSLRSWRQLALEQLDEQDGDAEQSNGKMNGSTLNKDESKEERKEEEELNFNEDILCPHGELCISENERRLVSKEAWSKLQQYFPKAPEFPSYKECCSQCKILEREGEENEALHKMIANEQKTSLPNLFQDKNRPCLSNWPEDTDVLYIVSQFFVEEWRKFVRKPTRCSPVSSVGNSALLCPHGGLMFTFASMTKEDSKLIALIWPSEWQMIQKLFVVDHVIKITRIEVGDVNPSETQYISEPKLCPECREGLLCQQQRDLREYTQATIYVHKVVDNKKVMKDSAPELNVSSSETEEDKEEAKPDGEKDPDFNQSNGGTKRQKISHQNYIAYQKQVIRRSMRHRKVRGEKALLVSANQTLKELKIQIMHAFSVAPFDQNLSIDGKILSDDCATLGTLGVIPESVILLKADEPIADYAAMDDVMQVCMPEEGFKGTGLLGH

Compound in one test: Cc1cc(ccc1-c1ccccc1)C(=O)N1CCCN(CC1)C(=O)CCl [compound 10]
Put plainly: probe-labelled cysteine peptide fold change vs DMSO (competition) (log2 fold change); higher = less target engagement (more negative = stronger competition). Conditions: 10 µM; THP-1; incubation time: 4 h.
In the case of “VTA1_Q9NP79_87_QLGDNEAITQEIVGCAHLENYALK (UniProt Q9NP79)”, the “probe-labelled cysteine peptide fold change” value worked out at 0.0147.
As to “UBR7_Q8N806_155+158_RPYPDPEDEIPDEMIQCVVCEDWFHGR (UniProt Q8N806)”, the “probe-labelled cysteine peptide fold change” value was -0.195.
“USP48_Q86UV5_652+658_KEEEELNFNEDILCPHGELCISENERR (UniProt Q86UV5)”: the “probe-labelled cysteine peptide fold change” value was -0.493.
Still for that read-out and setting: to “UBAP1_Q9NZ09_243_ATLDFKPLHKPNGFITLPQLGNCEK (UniProt Q9NZ09)” belongs -0.239; to “UBE2G2_P60604_75_FTCEMFHPNIYPDGR (UniProt P60604)”, -0.0589; to “UFC1_Q9Y3C8_116_ICLTDHFKPLWAR (UniProt Q9Y3C8)”, -0.183.
Same read-out and setting: to TPX2_Q9ULW0_301_GCTIVK (UniProt Q9ULW0) belongs 0.583; to “VLDLR_P98155_251_CPASEIQCGSGECIHK (UniProt P98155)”, -0.12.
Still for that read-out and setting: then “TRPM7_Q96QT4_1411_FFVSTPSQPSCK (UniProt Q96QT4)”, with -0.337; and “TRIM28_Q13263_221+229_HEPLVLFCESCDTLTCR (UniProt Q13263)”, with -0.0841; and “UBA1_P22314_711_SLVLQRPQTWADCVTWACHHWHTQYSNNIR (UniProt P22314)”, with -0.12.
As for “TXN2_Q99757_90+93_VVNSETPVVVDFHAQWCGPCK (UniProt Q99757)”, the “probe-labelled cysteine peptide fold change” value was -1.92.
Still for that read-out and setting: then “UBXN7_O94888_478_KLSHLDYDITLQEAGLCPQETVFVQER (UniProt O94888)”, with 0.134; and “VAPA_Q9P0L0_128_CVFEMPNENDK (UniProt Q9P0L0)”, with -0.217; and “UBR4_Q5T4S7_4890_KQQGYSTVSHFNIVHYDCHLAAVR (UniProt Q5T4S7)”, with 0.0563.
Still for that read-out and setting: then “TRAP1_Q12931_527_KDTEVLFCFEQFDELTLLHLR (UniProt Q12931)”, with 0.143; and “TYK2_P29597_736_NLVHGNVCGR (UniProt P29597)”, with -0.00731; and “TXNDC5_Q8NBS9_350+353_FYAPWCGHCK (UniProt Q8NBS9)”, with -0.375.
Same read-out and setting: then “TXNIP_Q9H3M7_170_KVSCMFIPDGR (UniProt Q9H3M7)”, with 0.205; and “TXNL1_O43396_149_AGCECLNESDEHGFDNCLRK (UniProt O43396)”, with -0.189; and “UHRF2_Q96PU4_42_VWALFDVRPECQR (UniProt Q96PU4)”, with -0.064.
Consider “UCK2_Q9BZX2_197_PAFEEFCLPTK (UniProt Q9BZX2)”, for which the “probe-labelled cysteine peptide fold change” value is -0.0609.
Same read-out and setting: to “TRIM24_O15164_127+134_CPVCSQECAER (UniProt O15164)” belongs 0.118.
Consider “USP14_P54578_257_CTESEEEEVTK (UniProt P54578)”, for which the “probe-labelled cysteine peptide fold change” value is -0.254.
On the same count and under the same terms, to “TRAPPC6A_O75865_124_FLAFTCGLLR (UniProt O75865)” belongs 0.203.
Regarding “VPS33B_Q9H267_259_CGSVDFGPEVTSSDK (UniProt Q9H267)”, the “probe-labelled cysteine peptide fold change” value turned out to be 0.169.
Same read-out and setting: then “VCPIP1_Q96JH7_469+472_CLLCGALSELHVPPEWLAPGGK (UniProt Q96JH7)”, with -0.12.
On the same count and under the same terms, then UBA6_A0AVT1_156_YQCVVLTEMK, with 0.126; and “UBR1_Q8IWV7_1101_EVLTCILCQEEQEVK (UniProt Q8IWV7)”, with -0.162.
Consider “TRA2B_P62995_119_ANPDPNCCLGVFGLSLYTTER (UniProt P62995)”, for which the “probe-labelled cysteine peptide fold change” value came to 0.163.
Same read-out and setting: then “TRIM25_Q14258_110_ASAPSPNAQVACDHCLK (UniProt Q14258)”, with -0.0981; and “USP11_P51784_894_DGHYTTFACNK (UniProt P51784)”, with -0.051; and “TSPAN2_O60636_164_ESSEQVQPTCPK (UniProt O60636)”, with -0.411.
Consider “VCPIP1_Q96JH7_517_NYSFPLNNLVCSYDSVK (UniProt Q96JH7)”, for which the “probe-labelled cysteine peptide fold change” value was found to be 0.0884.
The same measure, in the same setting: to “UBR4_Q5T4S7_2222_HTACNEQQR (UniProt Q5T4S7)” belongs -0.245; to “TRMT2A_Q8IZ69_270_GGTCAVAAPFDTVHIPEATK (UniProt Q8IZ69)”, -0.0935.
On the same count and under the same terms, to “TRPM2_O94759_72_ECVYFVESSK (UniProt O94759)” belongs -0.0415.
The same measure, in the same setting: to “UROD_P06132_308_TVTLQGNLDPCALYASEEEIGQLVK (UniProt P06132)” belongs -0.0737.
On to “UBE2L6_O14933_86+98_IYHPNVDENGQICLPIISSENWKPCTK (UniProt O14933)”, for which the “probe-labelled cysteine peptide fold change” value is -0.606.

Still in this test, the particulars now being: 50 µM; THP-1; incubation time: 4 h.
In the case of “VTA1_Q9NP79_87_QLGDNEAITQEIVGCAHLENYALK (UniProt Q9NP79)”, the “probe-labelled cysteine peptide fold change” value turned out to be 0.136.
Same read-out and setting: then “UBR7_Q8N806_155+158_RPYPDPEDEIPDEMIQCVVCEDWFHGR (UniProt Q8N806)”, with -1.14; and “USP48_Q86UV5_652+658_KEEEELNFNEDILCPHGELCISENERR (UniProt Q86UV5)”, with -1.42.
Still for that read-out and setting: then “UBAP1_Q9NZ09_243_ATLDFKPLHKPNGFITLPQLGNCEK (UniProt Q9NZ09)”, with -1.36; and “UBE2G2_P60604_75_FTCEMFHPNIYPDGR (UniProt P60604)”, with -0.214.
The same measure, in the same setting: to “UFC1_Q9Y3C8_116_ICLTDHFKPLWAR (UniProt Q9Y3C8)” belongs -1.26; to TPX2_Q9ULW0_301_GCTIVK (UniProt Q9ULW0), 0.294; to “VLDLR_P98155_251_CPASEIQCGSGECIHK (UniProt P98155)”, -0.248.
On to “TRPM7_Q96QT4_1411_FFVSTPSQPSCK (UniProt Q96QT4)”, for which the “probe-labelled cysteine peptide fold change” value is -0.544.
The same measure, in the same setting: to “TRIM28_Q13263_221+229_HEPLVLFCESCDTLTCR (UniProt Q13263)” belongs -0.368; to “UBA1_P22314_711_SLVLQRPQTWADCVTWACHHWHTQYSNNIR (UniProt P22314)”, 0.238; to “TXN2_Q99757_90+93_VVNSETPVVVDFHAQWCGPCK (UniProt Q99757)”, -2.07.
With “UBXN7_O94888_478_KLSHLDYDITLQEAGLCPQETVFVQER (UniProt O94888)”, the “probe-labelled cysteine peptide fold change” value is -0.0436.
Turning to “VAPA_Q9P0L0_128_CVFEMPNENDK (UniProt Q9P0L0)”, the “probe-labelled cysteine peptide fold change” value was -0.121.
As for “UBR4_Q5T4S7_4890_KQQGYSTVSHFNIVHYDCHLAAVR (UniProt Q5T4S7)”, the “probe-labelled cysteine peptide fold change” value was -0.151.
The same measure, in the same setting: to “TRAP1_Q12931_527_KDTEVLFCFEQFDELTLLHLR (UniProt Q12931)” belongs 0.314.
The same measure, in the same setting: then “TYK2_P29597_736_NLVHGNVCGR (UniProt P29597)”, with -0.24; and “TXNDC5_Q8NBS9_350+353_FYAPWCGHCK (UniProt Q8NBS9)”, with -1.05.
Same read-out and setting: to “TXNIP_Q9H3M7_170_KVSCMFIPDGR (UniProt Q9H3M7)” belongs -1.47; to “TXNL1_O43396_149_AGCECLNESDEHGFDNCLRK (UniProt O43396)”, -0.0731.
Take “UHRF2_Q96PU4_42_VWALFDVRPECQR (UniProt Q96PU4)”: the “probe-labelled cysteine peptide fold change” value is 0.118.
On the same count and under the same terms, then “UCK2_Q9BZX2_197_PAFEEFCLPTK (UniProt Q9BZX2)”, with 0.255; and “TRIM24_O15164_127+134_CPVCSQECAER (UniProt O15164)”, with -0.0216.
In the case of “USP14_P54578_257_CTESEEEEVTK (UniProt P54578)”, the “probe-labelled cysteine peptide fold change” value is -0.167.
For “TRAPPC6A_O75865_124_FLAFTCGLLR (UniProt O75865)”, the “probe-labelled cysteine peptide fold change” value turned out to be 0.608.
Same read-out and setting: then “VPS33B_Q9H267_259_CGSVDFGPEVTSSDK (UniProt Q9H267)”, with 0.293; and “VCPIP1_Q96JH7_469+472_CLLCGALSELHVPPEWLAPGGK (UniProt Q96JH7)”, with 0.233; and UBA6_A0AVT1_156_YQCVVLTEMK, with 0.104.
Still for that read-out and setting: then “UBR1_Q8IWV7_1101_EVLTCILCQEEQEVK (UniProt Q8IWV7)”, with 0.733; and “TRA2B_P62995_119_ANPDPNCCLGVFGLSLYTTER (UniProt P62995)”, with 0.111.
Same read-out and setting: to “TRIM25_Q14258_110_ASAPSPNAQVACDHCLK (UniProt Q14258)” belongs -0.283.
For the target “USP11_P51784_894_DGHYTTFACNK (UniProt P51784)”, the “probe-labelled cysteine peptide fold change” value was -0.393.
Turning to “TSPAN2_O60636_164_ESSEQVQPTCPK (UniProt O60636)”, the “probe-labelled cysteine peptide fold change” value was -0.422.
Same read-out and setting: to “VCPIP1_Q96JH7_517_NYSFPLNNLVCSYDSVK (UniProt Q96JH7)” belongs 0.1.
On the same count and under the same terms, to “UBR4_Q5T4S7_2222_HTACNEQQR (UniProt Q5T4S7)” belongs -1.12.
Still for that read-out and setting: to “TRMT2A_Q8IZ69_270_GGTCAVAAPFDTVHIPEATK (UniProt Q8IZ69)” belongs -0.357; to “TRPM2_O94759_72_ECVYFVESSK (UniProt O94759)”, -0.249; to “UROD_P06132_308_TVTLQGNLDPCALYASEEEIGQLVK (UniProt P06132)”, 0.0622.
Consider “UBE2L6_O14933_86+98_IYHPNVDENGQICLPIISSENWKPCTK (UniProt O14933)”, for which the “probe-labelled cysteine peptide fold change” value was -1.39.
